# Data taken from PubChem BioAssay AID687014 (The Scripps Research Institute Molecular Screening Center, 2013).
# Hit rate of the full screen: of about 370,000 compounds, about 6,800 (1.8%) were called active. The sample holds actives, similar compounds and a random draw of the others, so the mix is not that of the screen. Unmarked numbers belong to inactive results.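 The calls were made as follows: active = activation above a cutoff set at the mean of all screened compounds plus 3 SD (cut at about 10% in these data); inactive = the rest.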
# System: Nuclear hormone receptor DAF-12 (Heterodera glycines), GAL4 fusion
# Assay: hgDAF-12 GAL4 fusion reporter activation – cell-based, luminescence, HEK293, UAS-luciferase, primary screen (AID 687014);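 also: 0% = DMSO wells and 100% = sodium butyrate wells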
# Settings: HEK293 GAL4-hgDAF12 UAS-luciferase reporter, agonist luminescence; at 6.8 µM; active compounds read high; normalized to butyrate control
row,SMILES,activation
1,O=C(Nc1ncccc1O)c1ccc(S(=O)(=O)N2CCCCCC2)cc1,10.7% (active)
2,CCSc1nnc(NC(=O)c2ccc(C)cc2)s1,14.4% (active)
3,CC(C)CNc1cccc2c1S(=O)(=O)N[C@H](CC(C)C)CO2,3.06%
4,Cc1ccc(N2C(=O)c3ccccc3C2(O)c2ncc[nH]2)cc1 (stereo not given),0.14%
5,CCN(c1cccc(C)c1)S(=O)(=O)c1ccc(-c2coc(C)n2)cc1,-2.39%
6,Cc1cccc(OCC(=O)Nc2ccccc2F)c1,11.4% (active)
7,CCn1c2ccccc2c2cc(CC(N)=O)ccc21,-1.01%
8,O=C(CNS(=O)(=O)c1ccccc1F)N1CCN(c2ccccn2)CC1,0.61%
9,N/C(=N\OC(=O)Cc1ccc([N+](=O)[O-])cc1)c1ccccn1,5.64%
10,CN[C@H]1C[C@H]2c3[nH]c4c(-c5ccccc5)cccc4c3CCN2C(=O)[C@H]1[C@H](C)O,-0.57%
11,COC(=O)CC1CCc2cc(C)cc(C(CC(C)C)NC(=O)[C@H](CC(C)C)NC(=O)OCc3ccccc3)c2O1 (stereo not given in full),-1.05%
12,CC(=O)N1C[C@@H](CO)[C@@H](N(C)C(=O)C(C)(C)C)C[C@H]1c1ccccc1Br,4.28%
13,O=C(NCCc1ccco1)c1ccc(OCc2cn3ccccc3n2)cc1,5.95%
14,CCN(C(=O)CSc1cccc[n+]1[O-])c1ccccc1,-0.46%
15,Cc1ccc(-n2c(SCC(=O)Nc3cccc4ccccc34)nnc2-c2ccccn2)cc1,-2.36%
16,Cc1ccc(NC(=S)NNC(=O)CSc2nnc(SCc3ccccc3Cl)s2)cc1,2.13%
17,Fc1ccccc1OCCSc1nc2ccccc2o1,3.51%
18,CCOC(=O)[C@H]1CCC[C@@H](NS(=O)(=O)c2ccc(NC(C)=O)cc2)C1,1.29%
19,COc1ccc(C(=O)NCCSc2ccccc2C)cc1,12.8% (active)
20,N#Cc1c(NC(=O)C2CCCO2)sc2c1CCCCC2 (stereo not given),15.3% (active)
21,COc1ccc(-n2c(COc3ccccc3)nnc2SCC(=O)Nc2ccc3c(c2)OCO3)cc1,-2.9%
22,Cc1sc(NC(=O)c2ccc3ncsc3c2)c(C(N)=O)c1C,8.75%
23,C/C(=C(\C#N)C(=O)NCCCN1CCOCC1)N(C)C,-0.63%

row,SMILES,activation
1,O=C(NCc1ccccc1Cl)c1ccc2c(=O)n(CC3CCCO3)c(=S)[nH]c2c1 (stereo not given),1.69%
2,O=C(CN(CC1CCCO1)C(=O)CNS(=O)(=O)c1ccc(F)cc1)NCc1ccco1 (stereo not given),-0.11%
3,COc1ccc(C2CC(c3cccs3)=Nc3ccccc3S2)cc1OC (stereo not given),6.91%
4,O=C(Nc1ccc(Cl)c(Cl)c1)c1ccccc1NC(=O)C1CC=CCC1C(=O)O (stereo not given),15.7% (active)
5,CCC(=O)Nc1sc(C(=O)Nc2ccccc2)c(C)c1C(=O)OC,13.4% (active)
6,CC1CC(C)CN(CCCNC(=O)c2csc3c2CCCCC3)C1 (stereo not given),1.68%
7,CC1CCCC(C)N1C(=O)CSc1nnnn1C1CCCC1 (stereo not given),3.93%
8,O=C(O)C1C2C=CC(O2)C1C(=O)Nc1ccccn1 (stereo not given),0.96%
9,O=C(Cn1cnc([N+](=O)[O-])n1)NCCc1ccccc1,2.5%
10,COc1ccc2nc(N3CCN(C(=O)c4ccc([N+](=O)[O-])o4)CC3)sc2c1,-2.68%
11,O=C(CCc1c[nH]c2ccccc12)NCCOc1ccccc1,3.15%
12,CC(OC(=O)CNC(=O)c1ccco1)C(=O)Nc1ccc(Cl)cn1 (stereo not given),1.56%
13,CCOc1ccc(S(=O)(=O)NCC2CCCO2)cc1 (stereo not given),-0.13%
14,COc1ccc(CNC(=O)COC(=O)c2c(C)nn(-c3ccccc3)c2C)cc1OC,-3.17%
15,O=C(NC1CCCCCCC1)c1cccs1,2.58%
16,Cc1cc(C(=O)NN=C/C=C/c2ccco2)n[nH]1,-0.85%
17,Nc1ncnc2c1ncn2C1OC(CO)CC1O (stereo not given),-1.31%
18,CCOC(=O)[C@]12CCCC=C1N(CCCOC)C(=O)[C@@H]2CC(=O)N1CCOCC1,0.45%
19,COc1ccc(C2CC(c3ccccc3)=NN2C(=O)CSc2nccc(=O)[nH]2)cc1 (stereo not given),1%
20,Cc1ccc(CN2CCCCC(NC(=O)C3CCCCC3)C2=O)cc1 (stereo not given),-1.5%
21,Nc1ccc2c(c1)C(O)c1ccc(Cl)cc1-2 (stereo not given),2.17%
22,Clc1ccc(-c2cc(-c3ccccn3)on2)c(Cl)c1,11.2% (active)
23,Cc1ccc(-c2nc(C3CCCN(S(=O)(=O)c4ccc(Br)s4)C3)no2)cc1 (stereo not given),1.98%

row,SMILES,activation
1,NS(=O)(=O)c1ccc(CCNC(=O)CNC(=O)Cc2ccccc2)cc1,0.79%
2,O=C1Nc2ccccc2C1=NN=Cc1ccco1,0.84%
3,Cc1noc(C)c1CCC(=O)N1CCCC(CO)(Cc2ccccc2)C1 (stereo not given),9.68%
4,COc1ccc(C(=O)COC(=O)c2nn(C)c(=O)c3ccccc23)c(OC)c1,-0.75%
5,CC(=O)c1cccc(NC(=O)Nc2ccc(C)cc2)c1,11.1% (active)
6,C=CCN(C(=O)[C@@H](CCCC)[C@@H](O)c1ccc(Cl)cc1)c1ccccc1,1.69%
7,COC(=O)c1cccc(Cn2ccc3ccc(-c4ccc5ccn(C(=O)c6ccccc6C)c5c4)cc32)c1,0.42%
8,O=C(Nc1nc2ccc(Cl)cc2s1)c1cc(-c2ccc(Cl)cc2)nc2ccccc12,-1.16%
9,COC(C(=O)Nc1ccc(S(=O)(=O)Nc2ccc(C)c(C)c2)cc1)c1ccccc1 (stereo not given),-3.51%
10,Cc1cc(Cl)ccc1OCc1nc(-c2ccncc2)no1,14% (active)
11,COc1cccc(CSc2nnc(-c3cccnc3)n2Cc2ccccc2)c1,1.72%
12,Cc1ccc(OCCCC(=O)Nc2ccc3c(c2)OCCO3)cc1,-2.83%
13,COc1ccc(-c2csc3nc(-c4ccccc4F)oc(=O)c23)cc1OC,-0.2%
14,COc1ccc(C2COC(=O)C2=N)c(NC(=O)c2ccccc2)c1 (stereo not given),4.88%
15,COc1ccc(C(=O)Nc2ccnn2C2CCN(Cc3ccncc3)CC2)cc1,-1.76%
16,Cc1ccc(C)c(-n2nnnc2SCC(=O)c2c(N)n(C)c(=O)n(C)c2=O)c1,-2.28%
17,O=C(NCCC1=CCCCC1)C1CCN(S(=O)(=O)c2ccc(Cl)s2)CC1,-1.78%
18,Cc1ccc2nc(/C(C#N)=C\c3ccc(OC(=O)c4cccs4)cc3)[nH]c2c1,10.6% (active)
19,Brc1ccc2nc(N3CCCC3)sc2c1,14.3% (active)
20,O=C(CSc1nc2c(c(=O)[nH]1)CCCC2)N1CCCCC1,-4.02%
21,COc1ccc(OC)c(/C=C/C(=O)c2ccc3c(c2)OCO3)c1,-2.94%
22,CCC(CO)Nc1cccc2c1S(=O)(=O)N(Cc1cn(Cc3ccccc3C(F)(F)F)nn1)Cc1ccccc1O2 (stereo not given),0.2%
23,O=C(NCCOc1ccccc1)c1ccccc1F,15% (active)

row,SMILES,activation
1,Cc1ccccc1Nc1nc(N)nc(CSc2nnc3ccccn23)n1,-2.26%
2,CN(C)c1ccc(/C=C2\NC(=S)N(Cc3ccccc3)C2=O)cc1,2.67%
3,OC(CCl)CCl,2.07%
4,O=C(CSc1nnnn1C1CCCC1)N1CCCCC1,11.8% (active)
5,CCn1c2ccccc2c2cc(NC(=O)CSc3nnc(-c4ccccc4)n3-c3ccc(C)cc3)ccc21,1.54%
6,CCOC(=O)[C@]12CCCCC/C=C\1N(Cc1ccc(OC)cc1)C(=O)[C@H]2CC(=O)NCc1ccc(C)o1,-1.27%
7,COC(=O)N1Cc2ccnnc2CC1c1ccccc1Br (stereo not given),0.66%
8,CCOCCCNC(=O)c1cc2c(=O)n3ccccc3nc2s1,3.33%
9,Oc1ccc(/C=C/c2c(F)cccc2F)c2cccnc12,-6.27%
10,O=C(NCc1ccccc1)[C@H]1CCCN1C(=O)[C@H]1CCCN1C(=O)c1cc(F)cc(F)c1,-0.18%
11,COC(=O)[C@]12C[C@H](CC(=O)NCc3cccs3)C(=O)N(CCc3ccc(OC)c(OC)c3)C1=C[C@H](C(C)C)O[C@@H]2C1CC1,1.93%
12,CCOc1ccc(OCc2cccc(C(=O)N(CC)CC)c2)cc1,15.3% (active)
13,COC(=O)[C@]12C[C@H](CC(=O)NCc3ccc(OC)c(OC)c3)C(=O)N(Cc3ccccc3)C1=C[C@H](C(C)C)O[C@@H]2C1CC1,-0.64%
14,CC(NCc1ccco1)C(=O)N1CCCCC1 (stereo not given),1.35%
15,Cc1ccc2nc(-c3ccc(CN4CCC(n5cc(-c6ccccc6)[nH]c5=O)CC4)cc3)c(-c3ccccc3)nc2c1,0.94%
16,Nc1[nH]c(C(=O)c2ccccc2)c(-c2ccc(Cl)cc2Cl)c1C(=O)c1ccccc1,0.29%
17,c1ccc(-c2c[nH]c(-c3ccccc3)c2)cc1,11.8% (active)
18,O=C(COC(=O)c1ccc(O)cc1O)NNC(=O)c1cccs1,0.57%
19,Cc1ccc(NC(=O)C(=O)NCc2ccco2)c(C)c1,6.27%
20,O=C(NCCCN1CCOCC1)c1cc(-c2ccccc2F)no1,14.2% (active)
21,COc1ccc(Nc2ccc3ccccc3c2)cc1,18.4% (active)
